From PubChem BioAssay AID1851 (National Center for Advancing Translational Sciences (NCATS), 2009)
The campaign covered roughly 16,000 compounds. About 2,600 (16%) were called active. Another 20% or so got no clear call; they are omitted. Calls follow the shape of the dose curve; as a rule, active = well fitted curve in the direction sought with a large enough effect; inconclusive = small, poorly fitted or top-dose-only effect, or effect the other way; inactive = no such curve, though single readings can be large or run the other way. A selection follows. A structure can be active in one record and inactive in another.

What follows are compounds tested against Cytochrome P450 2D6 (Homo sapiens) (UniProt P10635) (assay: Cytochrome panel assay with activity outcomes). Settings: recombinant CYP, pro-luciferin dealkylation, luminescence, p450-cyp2d6; series mostly up to 57.1 µM; activity, negative = inhibition: at the top concentration.
% is scaled to controls: 0 for no effect and ±100 for the full control effect.

Sequence of Cytochrome P450 2D6 (Homo sapiens) (P10635 whole entry, looked up): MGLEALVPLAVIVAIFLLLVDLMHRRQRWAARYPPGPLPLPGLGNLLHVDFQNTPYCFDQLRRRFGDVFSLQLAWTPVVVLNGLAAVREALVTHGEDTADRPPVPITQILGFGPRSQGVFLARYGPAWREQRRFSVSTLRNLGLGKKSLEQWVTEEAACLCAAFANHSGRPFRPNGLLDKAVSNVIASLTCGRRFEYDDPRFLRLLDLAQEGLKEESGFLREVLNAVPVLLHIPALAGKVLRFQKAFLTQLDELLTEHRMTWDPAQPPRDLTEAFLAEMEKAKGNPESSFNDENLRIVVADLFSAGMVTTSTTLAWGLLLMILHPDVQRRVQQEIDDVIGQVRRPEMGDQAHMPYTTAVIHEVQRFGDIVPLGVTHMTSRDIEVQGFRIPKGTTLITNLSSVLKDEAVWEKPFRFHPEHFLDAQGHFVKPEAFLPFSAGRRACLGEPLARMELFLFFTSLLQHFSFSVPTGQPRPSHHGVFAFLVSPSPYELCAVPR

activity, negative = inhibition, inactive:
Cc1ccc(-c2nnc(C)c(N3CC(C)OC(C)C3)n2)cc1 (stereo not drawn) 1.15%
CCn1c(C)nc2c1C(=O)c1ccccc1C2=O -24.8%
CCC/C=C(\CCC)C(NS(=O)(=O)c1cccc2cccnc12)c1ccc(-c2ccccc2)cc1 (stereo not drawn) 3.7%
C=CCn1c(=O)c2c(nc(-c3ccc(S(=O)(=O)O)cc3)n2C)n(C)c1=O 7.35%
COc1cc(C2NC(=O)NC(O)(C(F)(F)F)C2C(=O)c2ccc(Cl)cc2)ccc1O (stereo not drawn) 3.72%
CCCCNS(=O)(=O)c1ccc(OC)c(Cl)c1Cl -2.36%
N#Cc1nc(-c2ccc(OCc3ccccc3)cc2)oc1NCCN1CCOCC1 -19.7%
C[n+]1cc(-c2ccccc2)n2c1CCCCC2 -26.8%
CCN(CC)C(=O)CSc1nnc(-c2ccco2)n1N -28.2%
CN(C)CCCO[C@H]1[C@H]([C@H](O)CO)O[C@H]2OC(C)(C)O[C@@H]21 3.96%
Cn1c2ccccc2c2cc(C(=O)N3CCOCC3)sc21 -56.6%
COC(=O)N1CCC2(CCN(C(=O)Nc3ccccc3)CC2)CC1 -11.2%
N#Cc1cccc(NC(=O)N2CCC3(CC2)CCN(C(=O)c2ccco2)CC3)c1 -12.3%
CN1CCCC[C@@H]1CCN1c2ccccc2Sc2ccc(S(C)=O)cc21 (stereo partly drawn) 0.0782% [at 11.4 µM]
Cc1c(NC(=O)Nc2c(Cl)cccc2Cl)c(=O)n(-c2ccccc2)n1C -4.06% [at 11.4 µM]
O=c1c(-c2ccc(Cl)cc2)nc2cnc(N3CCOCC3)nc2n1C1CC1 -4.21%
CCNc1ncc2ncc(=O)n(Cc3ccc(F)cc3)c2n1 -8.79%
COc1ccc(CCN(C)CCC(=O)Nc2c(C)cc(C)cc2C)cc1OC -65.7%
N#Cc1ccccc1NC(=O)Nc1cccs1 -7.31%
Nc1[nH]n2c(=O)c3c(nc2c1N=Nc1ccccc1)CCCC3 -21.7%
Cc1noc(C)c1C(=O)N1CCC[C@@]2(CCN(C(=O)NC(C)C)C2)C1 3.36%
Cn1cc(/C=N/n2cnc3scc(-c4ccccc4)c3c2=O)c2ccccc21 -8.18%
COc1ccc(-c2nc3cnc(N4CCOCC4)nc3n(C[C@H]3CCCO3)c2=O)cc1 1.59%
O=S(=O)(c1cccc2nsnc12)N1CCCC1 -16.8%
Clc1ccc(Cl)c(OCc2cc(-c3ccccc3Cl)on2)c1 8.16%
Cc1noc(C)c1-c1cc(NCc2ccccc2)ncn1 -7.96%
O=c1c(Cc2ccccc2)c(O)nc2n1CCS2 16%
C#CCn1c(=O)c2c(ncn2C)n(C)c1=O -6.36%
O=C1NC(=O)C(c2ccccc2[N+](=O)[O-])=C1Nc1ccc(O)c(Cl)c1 2.19%
O=C(O)c1ccccc1C(=O)NCc1ccc(F)cc1 -19.2%
CCOC(=O)c1c(NC(=O)Cn2nc([N+](=O)[O-])c(Br)c2C)sc2c1CCC(C)C2 (stereo not drawn) 1.74%
COCCn1c(=O)c(-c2cn(C)c3ccccc23)nc2cnc(Oc3ccc(OC)cc3)nc21 -4.68%
O=C1[C@@H]2[C@H]3[C@H](O)[C@H](O)C/C(=N/OC[C@@H](O)COCc4ccco4)[C@H]3CC[C@H]2C(=O)N1c1ccc(F)cc1F -0.021% [at 11.4 µM]
Nc1ccc(N=Nc2c(S(=O)(=O)O)cc3ccccc3c2S(=O)(=O)O)cc1 8.88% [at 11.4 µM]
c1ccc(-n2ncc3c2ncn2cnnc32)cc1 -5.51%
COc1ccccc1NC(=O)Nc1nc(-c2cccnc2)nc2ccccc12 -2.94%
COc1cccc(OCCCOc2ccccc2C(C)C)c1 -22.8%
O=C1C2C3C=CC(CC3)C2C(=O)N1/N=C/c1ccccc1O (stereo not drawn) 18.7%
CCc1cccc(C)c1NC(=O)CSc1nc2ccc(N3C(=O)c4ccccc4C3=O)cc2s1 7.32%
CCCn1nnnc1-c1cc(Cl)cc(Cl)c1 -16.5%
COc1ccc(C(=O)N2CC3(CC(c4ccc(Cl)cc4)=NO3)C[C@H]2C(=O)NCC(N)=O)cc1 (stereo partly drawn) -7.18%
O=C(O)c1cc2c(cc1S(=O)(=O)O)[C@H]1[C@@H]([C@H]3[C@H]2[C@@]2(Cl)C(Cl)=C(Cl)[C@]3(Cl)C2(Cl)Cl)[C@]2(Cl)C(Cl)=C(Cl)[C@@]1(Cl)C2(Cl)Cl -3.51% [at 11.4 µM]

AC50, active:
CCN(CC)S(=O)(=O)c1ccc2c3c(cccc13)C(=O)S2 12600 nM
O=C(NCCCN1CCOCC1)c1cc2c(s1)CSC2 1260 nM
CN(C)Cc1ccccc1-c1nccc(Nc2ccc(F)cc2)n1 10000 nM
C(=N\N1CCN(C2c3ccccc3-c3ccccc32)CC1)/c1cccnc1 631 nM
CN1CCCC[C@@H]1CCN1c2ccccc2Sc2ccc(S(C)=O)cc21 (stereo partly drawn) 100 nM
CCC(Sc1nc2cc3c(cc2c(=O)n1Cc1ccco1)OCO3)C(=O)Nc1cccc(OC)c1 (stereo not drawn) 3160 nM
N=C(N)SCc1cccc2c(=O)cc(-c3ccccc3)oc12 2510 nM
CCN(CC)CCOC(=O)c1cc(Cl)c(N)cc1OC 15800 nM
Clc1ccc(CN2CCCN(Cc3ccc(Cl)cc3)C2c2cc3ccccc3c3ccccc23)cc1 200 nM
CN(C)Cc1ccccc1-c1nccc(NC2CC2)n1 631 nM
CC1=CC(C)(C)Nc2ccc(CSc3ccccc3)cc21 631 nM
